Experiments:
Test in all cases: log2 ratio of Biotin-Ahx-Ub-VS probe labelling (fragment/DMSO); higher = less target engagement (more negative = stronger competition), active = hit call of the paper (q ≤ 0.05, log2 ratio ≤ -1)
Conditions in all cases: compound concentration: 200 uM; treatment time: 3 h
USP9X = USP9X (UniProt Q93008)
Procedure, shortened: (§1)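 HEK293T lysate, 495 µg per sample in Tris/CHAPS/IGEPAL buffer with protease inhibitors, was treated in triplicate with fragment at 200 µM or vehicle for 3 h and then with Biotin-Ahx-Ub-VS at 0.5 µM final for 1 h. Labelled DUBs were NeutrAvidin-enriched, digested with LysC and trypsin, and run by diaPASEF LC-MS/MS. Spectronaut label-free quantities were global-median-normalised, and values are average log2 fragment/vehicle ratios by unpaired t-test on proteins with ≥2 unique peptides.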

UniProt O00487 = molecular target: UniProt O00487
Procedure, shortened: as §1

UniProt O00507 = molecular target: UniProt O00507
Procedure, shortened: as §1

UniProt P51784 = molecular target: UniProt P51784
Procedure, shortened: as §1

UniProt Q5T2D3 = molecular target: T1, UniProt Q5T2D3
T1 sequence (whole entry): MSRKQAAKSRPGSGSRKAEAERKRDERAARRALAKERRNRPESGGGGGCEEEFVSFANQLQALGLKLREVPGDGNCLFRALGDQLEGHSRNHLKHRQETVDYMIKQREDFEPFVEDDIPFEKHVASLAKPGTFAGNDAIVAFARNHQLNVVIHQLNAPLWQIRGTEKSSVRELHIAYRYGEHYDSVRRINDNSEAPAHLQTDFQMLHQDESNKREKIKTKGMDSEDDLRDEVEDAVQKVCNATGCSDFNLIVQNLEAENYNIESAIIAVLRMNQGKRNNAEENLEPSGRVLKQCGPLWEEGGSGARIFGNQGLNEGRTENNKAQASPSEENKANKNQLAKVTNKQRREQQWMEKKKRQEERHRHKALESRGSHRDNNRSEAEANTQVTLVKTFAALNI
Procedure, shortened: as §1

UniProt Q8TE49 = molecular target: T2, UniProt Q8TE49
T2 sequence (whole entry): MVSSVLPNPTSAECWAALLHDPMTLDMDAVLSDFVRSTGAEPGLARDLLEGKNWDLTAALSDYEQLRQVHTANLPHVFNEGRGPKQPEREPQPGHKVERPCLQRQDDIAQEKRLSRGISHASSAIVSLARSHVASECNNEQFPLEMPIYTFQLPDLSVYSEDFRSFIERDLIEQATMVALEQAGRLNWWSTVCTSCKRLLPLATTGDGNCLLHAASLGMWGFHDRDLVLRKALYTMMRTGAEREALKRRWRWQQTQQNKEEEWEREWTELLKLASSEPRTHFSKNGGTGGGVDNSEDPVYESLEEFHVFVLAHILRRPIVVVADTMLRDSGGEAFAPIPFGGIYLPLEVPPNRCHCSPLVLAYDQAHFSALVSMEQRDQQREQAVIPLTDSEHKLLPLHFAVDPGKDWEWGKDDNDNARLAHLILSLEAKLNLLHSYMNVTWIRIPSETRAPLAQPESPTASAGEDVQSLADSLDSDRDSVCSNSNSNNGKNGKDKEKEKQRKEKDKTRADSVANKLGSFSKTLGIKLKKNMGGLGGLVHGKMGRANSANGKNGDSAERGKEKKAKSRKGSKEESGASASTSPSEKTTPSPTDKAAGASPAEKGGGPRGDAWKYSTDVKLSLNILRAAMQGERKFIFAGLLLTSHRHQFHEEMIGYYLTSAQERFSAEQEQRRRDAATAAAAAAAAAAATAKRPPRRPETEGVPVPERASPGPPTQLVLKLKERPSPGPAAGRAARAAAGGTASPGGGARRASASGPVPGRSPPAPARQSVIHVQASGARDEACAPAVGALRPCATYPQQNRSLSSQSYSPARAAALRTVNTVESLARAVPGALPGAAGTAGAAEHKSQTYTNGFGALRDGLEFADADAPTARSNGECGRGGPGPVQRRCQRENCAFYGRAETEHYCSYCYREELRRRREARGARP
Procedure, shortened: as §1

UniProt Q9P2H5 = molecular target: T3, UniProt Q9P2H5
T3 sequence (whole entry): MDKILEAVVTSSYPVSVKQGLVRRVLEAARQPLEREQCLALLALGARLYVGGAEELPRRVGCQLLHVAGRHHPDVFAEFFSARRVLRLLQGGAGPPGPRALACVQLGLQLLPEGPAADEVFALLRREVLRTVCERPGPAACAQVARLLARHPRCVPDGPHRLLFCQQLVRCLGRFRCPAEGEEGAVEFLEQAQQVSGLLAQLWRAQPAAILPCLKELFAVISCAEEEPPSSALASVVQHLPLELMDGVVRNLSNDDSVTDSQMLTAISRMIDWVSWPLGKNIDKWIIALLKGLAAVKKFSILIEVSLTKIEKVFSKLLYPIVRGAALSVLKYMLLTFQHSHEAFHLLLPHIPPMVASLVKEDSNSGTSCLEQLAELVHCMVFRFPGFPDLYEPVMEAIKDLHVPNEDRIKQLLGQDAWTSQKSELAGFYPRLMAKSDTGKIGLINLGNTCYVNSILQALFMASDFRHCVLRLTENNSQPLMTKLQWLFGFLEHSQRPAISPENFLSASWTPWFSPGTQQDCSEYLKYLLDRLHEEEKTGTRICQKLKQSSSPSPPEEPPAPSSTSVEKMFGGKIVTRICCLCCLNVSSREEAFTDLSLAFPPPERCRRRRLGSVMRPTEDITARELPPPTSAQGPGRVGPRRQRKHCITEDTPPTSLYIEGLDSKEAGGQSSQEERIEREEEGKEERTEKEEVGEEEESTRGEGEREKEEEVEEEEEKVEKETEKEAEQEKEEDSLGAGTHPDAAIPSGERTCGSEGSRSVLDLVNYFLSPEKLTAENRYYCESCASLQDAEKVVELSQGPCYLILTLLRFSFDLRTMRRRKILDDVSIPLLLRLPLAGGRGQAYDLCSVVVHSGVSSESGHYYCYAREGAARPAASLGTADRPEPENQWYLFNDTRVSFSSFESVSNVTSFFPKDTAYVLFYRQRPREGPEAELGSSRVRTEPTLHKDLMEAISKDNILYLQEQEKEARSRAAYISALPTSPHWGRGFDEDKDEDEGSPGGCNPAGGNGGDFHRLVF
Procedure, shortened: as §1

UniProt Q9UGI0 = molecular target: T4, UniProt Q9UGI0
T4 sequence (whole entry): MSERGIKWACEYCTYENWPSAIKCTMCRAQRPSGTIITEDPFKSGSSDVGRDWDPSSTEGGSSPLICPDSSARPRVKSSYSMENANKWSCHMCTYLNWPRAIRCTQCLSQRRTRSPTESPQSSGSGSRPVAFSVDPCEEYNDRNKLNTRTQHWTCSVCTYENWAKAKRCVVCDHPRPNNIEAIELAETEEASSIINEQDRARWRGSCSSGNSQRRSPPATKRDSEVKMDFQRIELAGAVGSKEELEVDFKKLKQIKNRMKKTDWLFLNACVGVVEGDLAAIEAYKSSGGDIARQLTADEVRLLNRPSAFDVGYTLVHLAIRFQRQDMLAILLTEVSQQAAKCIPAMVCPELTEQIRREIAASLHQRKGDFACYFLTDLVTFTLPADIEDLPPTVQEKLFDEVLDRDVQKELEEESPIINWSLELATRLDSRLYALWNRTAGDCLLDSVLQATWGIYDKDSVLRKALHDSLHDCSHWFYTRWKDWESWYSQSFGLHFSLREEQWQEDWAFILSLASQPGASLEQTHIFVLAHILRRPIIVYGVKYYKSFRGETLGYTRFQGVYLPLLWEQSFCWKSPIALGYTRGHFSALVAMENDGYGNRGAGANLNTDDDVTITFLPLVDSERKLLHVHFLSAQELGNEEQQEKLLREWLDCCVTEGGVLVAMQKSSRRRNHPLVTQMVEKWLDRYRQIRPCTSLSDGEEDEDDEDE
Procedure, shortened: as §1

YOD1 = molecular target: T5, YOD1 (UniProt Q5VVQ6)
T5 sequence (whole entry): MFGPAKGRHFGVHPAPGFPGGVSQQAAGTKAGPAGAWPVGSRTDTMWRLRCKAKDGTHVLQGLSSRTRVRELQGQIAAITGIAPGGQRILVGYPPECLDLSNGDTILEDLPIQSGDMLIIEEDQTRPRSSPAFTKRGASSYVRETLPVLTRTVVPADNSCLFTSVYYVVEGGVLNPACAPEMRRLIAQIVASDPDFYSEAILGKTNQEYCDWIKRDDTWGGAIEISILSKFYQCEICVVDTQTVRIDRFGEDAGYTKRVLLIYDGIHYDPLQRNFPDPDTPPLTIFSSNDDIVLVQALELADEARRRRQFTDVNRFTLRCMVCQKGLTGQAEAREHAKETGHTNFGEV
Procedure, shortened: as §1

Measured: log2 ratio of Biotin-Ahx-Ub-VS probe labelling

Chain of UniProt O00487 (O00487 whole entry): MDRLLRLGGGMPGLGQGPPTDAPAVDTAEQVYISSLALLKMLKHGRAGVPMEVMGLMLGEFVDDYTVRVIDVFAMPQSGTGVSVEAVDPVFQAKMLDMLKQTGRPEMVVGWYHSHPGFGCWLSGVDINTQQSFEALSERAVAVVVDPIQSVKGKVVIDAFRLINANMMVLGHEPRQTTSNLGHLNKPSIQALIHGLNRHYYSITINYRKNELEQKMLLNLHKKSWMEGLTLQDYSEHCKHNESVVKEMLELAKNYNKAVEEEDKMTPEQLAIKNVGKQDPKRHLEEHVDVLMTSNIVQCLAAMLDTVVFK
Chain of UniProt P51784 (P51784 whole entry): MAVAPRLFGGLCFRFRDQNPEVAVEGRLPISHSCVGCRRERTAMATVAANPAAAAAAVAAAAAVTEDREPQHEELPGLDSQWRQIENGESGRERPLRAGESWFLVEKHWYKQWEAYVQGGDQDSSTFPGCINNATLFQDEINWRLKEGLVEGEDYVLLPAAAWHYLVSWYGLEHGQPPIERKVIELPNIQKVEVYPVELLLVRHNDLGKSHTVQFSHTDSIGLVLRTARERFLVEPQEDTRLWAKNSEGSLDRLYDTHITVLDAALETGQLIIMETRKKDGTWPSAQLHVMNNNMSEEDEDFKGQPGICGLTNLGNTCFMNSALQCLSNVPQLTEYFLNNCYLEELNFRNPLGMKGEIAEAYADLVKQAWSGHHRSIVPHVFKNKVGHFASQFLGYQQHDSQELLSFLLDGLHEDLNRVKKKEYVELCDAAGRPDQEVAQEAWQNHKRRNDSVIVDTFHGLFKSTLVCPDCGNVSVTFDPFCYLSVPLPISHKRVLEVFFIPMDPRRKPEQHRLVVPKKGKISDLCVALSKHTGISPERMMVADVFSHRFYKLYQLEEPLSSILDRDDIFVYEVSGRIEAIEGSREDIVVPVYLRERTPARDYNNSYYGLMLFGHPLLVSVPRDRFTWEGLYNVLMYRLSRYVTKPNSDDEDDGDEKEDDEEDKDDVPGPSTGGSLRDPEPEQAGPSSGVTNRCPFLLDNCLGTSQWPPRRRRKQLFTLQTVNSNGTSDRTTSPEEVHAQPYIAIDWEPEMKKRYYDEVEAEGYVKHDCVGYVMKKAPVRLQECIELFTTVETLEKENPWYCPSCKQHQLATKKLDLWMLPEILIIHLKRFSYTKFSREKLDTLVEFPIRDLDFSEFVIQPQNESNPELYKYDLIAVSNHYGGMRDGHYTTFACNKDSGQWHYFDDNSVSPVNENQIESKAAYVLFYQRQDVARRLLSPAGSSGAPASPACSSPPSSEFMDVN
Chain of UniProt O00507 (O00507 whole entry): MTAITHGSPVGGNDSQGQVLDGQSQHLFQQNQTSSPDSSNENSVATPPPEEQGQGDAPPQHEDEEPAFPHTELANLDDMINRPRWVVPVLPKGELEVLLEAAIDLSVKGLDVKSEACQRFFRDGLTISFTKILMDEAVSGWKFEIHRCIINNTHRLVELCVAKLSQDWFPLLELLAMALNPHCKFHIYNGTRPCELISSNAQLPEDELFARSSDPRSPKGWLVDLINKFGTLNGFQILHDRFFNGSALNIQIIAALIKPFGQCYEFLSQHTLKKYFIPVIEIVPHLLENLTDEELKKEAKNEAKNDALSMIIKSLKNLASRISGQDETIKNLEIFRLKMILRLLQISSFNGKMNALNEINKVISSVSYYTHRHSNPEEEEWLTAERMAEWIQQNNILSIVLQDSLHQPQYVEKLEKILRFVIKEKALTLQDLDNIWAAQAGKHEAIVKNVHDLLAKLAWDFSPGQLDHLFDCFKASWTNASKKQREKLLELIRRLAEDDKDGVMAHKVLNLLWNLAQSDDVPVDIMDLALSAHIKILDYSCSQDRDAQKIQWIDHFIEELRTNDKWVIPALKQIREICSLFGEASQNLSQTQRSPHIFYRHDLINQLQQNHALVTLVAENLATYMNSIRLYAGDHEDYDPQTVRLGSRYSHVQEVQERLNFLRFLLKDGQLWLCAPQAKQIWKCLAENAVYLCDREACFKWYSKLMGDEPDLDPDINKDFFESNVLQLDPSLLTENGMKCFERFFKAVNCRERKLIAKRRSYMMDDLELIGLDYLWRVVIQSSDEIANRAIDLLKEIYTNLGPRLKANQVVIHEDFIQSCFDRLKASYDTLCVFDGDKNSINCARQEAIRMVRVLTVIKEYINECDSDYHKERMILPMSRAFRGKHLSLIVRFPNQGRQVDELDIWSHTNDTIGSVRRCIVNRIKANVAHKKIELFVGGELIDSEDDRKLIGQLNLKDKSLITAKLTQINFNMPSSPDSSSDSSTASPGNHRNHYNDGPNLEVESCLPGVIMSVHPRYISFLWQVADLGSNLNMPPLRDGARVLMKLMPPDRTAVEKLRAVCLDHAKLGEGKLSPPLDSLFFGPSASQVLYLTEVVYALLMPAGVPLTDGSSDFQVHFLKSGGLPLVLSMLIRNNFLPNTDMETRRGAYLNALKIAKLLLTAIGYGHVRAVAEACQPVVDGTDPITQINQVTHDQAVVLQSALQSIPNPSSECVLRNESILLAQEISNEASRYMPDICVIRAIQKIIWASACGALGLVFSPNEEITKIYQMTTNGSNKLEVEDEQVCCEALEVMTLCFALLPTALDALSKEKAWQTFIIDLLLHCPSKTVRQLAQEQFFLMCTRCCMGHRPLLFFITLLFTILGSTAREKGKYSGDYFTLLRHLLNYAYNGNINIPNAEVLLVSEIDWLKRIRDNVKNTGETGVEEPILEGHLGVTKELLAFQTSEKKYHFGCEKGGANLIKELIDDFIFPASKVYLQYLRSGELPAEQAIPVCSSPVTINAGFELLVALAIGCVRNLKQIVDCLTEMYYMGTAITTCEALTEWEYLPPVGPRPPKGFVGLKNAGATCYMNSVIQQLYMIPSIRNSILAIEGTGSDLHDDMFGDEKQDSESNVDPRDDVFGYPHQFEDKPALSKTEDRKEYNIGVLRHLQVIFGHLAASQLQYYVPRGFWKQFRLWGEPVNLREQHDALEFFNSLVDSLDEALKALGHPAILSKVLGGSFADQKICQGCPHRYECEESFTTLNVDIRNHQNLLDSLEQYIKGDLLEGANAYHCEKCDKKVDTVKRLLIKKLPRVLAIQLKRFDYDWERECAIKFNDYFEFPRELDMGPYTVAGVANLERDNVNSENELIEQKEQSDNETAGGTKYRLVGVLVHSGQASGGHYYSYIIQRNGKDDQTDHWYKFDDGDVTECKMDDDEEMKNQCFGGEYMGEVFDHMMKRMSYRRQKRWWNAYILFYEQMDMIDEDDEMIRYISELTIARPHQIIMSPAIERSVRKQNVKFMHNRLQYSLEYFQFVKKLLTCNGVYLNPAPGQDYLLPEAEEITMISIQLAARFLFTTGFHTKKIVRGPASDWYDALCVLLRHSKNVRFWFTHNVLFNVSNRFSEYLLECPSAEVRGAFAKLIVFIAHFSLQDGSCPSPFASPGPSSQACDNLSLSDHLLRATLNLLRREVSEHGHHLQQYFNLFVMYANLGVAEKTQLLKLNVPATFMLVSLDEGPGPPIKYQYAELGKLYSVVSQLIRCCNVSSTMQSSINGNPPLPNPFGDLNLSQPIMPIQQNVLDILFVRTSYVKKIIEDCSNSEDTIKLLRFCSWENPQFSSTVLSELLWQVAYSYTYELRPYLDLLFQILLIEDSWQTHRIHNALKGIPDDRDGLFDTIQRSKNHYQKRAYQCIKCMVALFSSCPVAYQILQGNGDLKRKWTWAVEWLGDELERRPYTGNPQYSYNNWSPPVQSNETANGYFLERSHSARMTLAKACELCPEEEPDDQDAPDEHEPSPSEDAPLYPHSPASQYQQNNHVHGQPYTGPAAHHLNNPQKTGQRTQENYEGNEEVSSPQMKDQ

O=C(CCl)N1CCCCC12CCOCC2
inactive: USP9X -0.584 | UniProt O00487 -0.282 | UniProt O00507 -0.561 | UniProt P51784 -0.343 | UniProt Q5T2D3 -0.414 | UniProt Q8TE49 -0.444 | UniProt Q9P2H5 -0.444 | UniProt Q9UGI0 -0.517 | YOD1 -0.518

From the supplement of paper PMC11732987, “Enantioselective OTUD7B fragment discovery through chemoproteomics screening and high-throughput optimisation” (Communications Chemistry, 2025)
